Several values for one entry are separate records, joined by “and”; a condition that tells them apart may be missing. Identical values can stand only once.

As a reminder, the inhibition is the change of the read-out against control, counted positive when it falls.

The assay deals with Glucose transporter (Leishmania mexicana) (UniProt O61059). Briefly: ST_JUDE_LEISH: Cytotoxicity at 2uM final concentration against transgenic Leishmania Mexicana promastigotes LmGT2 that are glucose transport deficient and complemented with the L. Mexicana glucose transporter 2. Activity is measured by DNA content using SYBR green in vitro. In kind it is functional.
Regarding `CC[C@H]1CN2CC[C@H]1C[C@H]2C(O)c1cc(OC)nc2ccccc12` (some centres undefined), the inhibition was -0.23%.

As to `O=C(/C=C/c1cccc(Cl)c1)NC1CCC(CN2CCC(c3c[nH]c4ccccc34)CC2)CC1` (centres undefined), the inhibition was -0.58% and 2.44%.

On to `COc1ccc(N(c2nc(-c3cc(Cl)ccc3Cl)cs2)C2CCNCC2)cc1`, for which the inhibition is 1.62%.

With `Cc1csc(-c2ccc3[nH]cc(C4=CCN(C)CC4)c3c2)n1`, the inhibition amounted to 6.12%.

For `CC(=O)C1(c2ccccc2)CCN(CCC2(c3ccc(Cl)c(Cl)c3)CN(C(=O)C3CCCC3)CCO2)CC1` (centres undefined), the inhibition was 0.75%.

Regarding `Cc1c(C)c2c(c(C)c1O)CC[C@@](C)(C(=O)NC1CCC(CN3CCC(c4c[nH]c5ccccc45)CC3)CC1)O2` (some centres undefined), the inhibition came out at 3.01%.

Take `Cc1[nH]c2ccc(O)cc2c1C1CCN(CC2CCC(NC(=O)/C=C/c3ccc(Cl)c(Cl)c3)CC2)CC1` (centres undefined): the inhibition worked out at 0.57%.

`CNCCN(C)C(=O)Oc1c(Cl)c(C)nc(C)c1-c1ccc(Oc2ccc(OC(F)(F)F)cc2)cc1`: the inhibition was 4.28%.

As to `Cc1[nH]c2ccc(O)cc2c1C1CCN(CC2CCN(C(=O)/C=C/c3ccc(Cl)c(Cl)c3)CC2)CC1`, the inhibition was -0.96%.

Consider `CCCCCCC(C)(C)c1cc(O)c2c(c1)OC(C)(C)c1ccncc1-2`, for which the inhibition came to 3.15%.

Take `CC(=O)Nc1ccc(CN2CCC(N(C)c3cc(NC(=O)c4ccc(F)cc4)ccn3)CC2)cc1`: the inhibition was determined as 2.53%.

For `CC[C@H]1CN2CC[C@H]1C[C@H]2[C@H](O)c1ccnc2ccc(OC)cc12`, the inhibition turned out to be 0.32%.

Regarding `O=C(NC1CCC(CN2CCC(c3c[nH]c4ccccc34)CC2)CC1)c1ccc(-c2ccccc2[N+](=O)[O-])o1` (centres undefined), the inhibition was -0.67%.

For `CC[C@H]1CN2CC[C@@H]1C[C@H]2[C@H](O)c1cc(N2CCOCC2)nc2ccc(OC)cc12`, the inhibition is -2.42%.

With `O=C1Nc2cccc3c2C1(CCCCCN1CC=C(c2c[nH]c4ccccc24)CC1)CCC3` (centres undefined), the inhibition is 12.8%.

As for `Cn1cc(CN2CCC(CCOC(c3ccccc3)c3ccccc3)CC2)cn1`, the inhibition was determined as 5.33%.

For `CC[C@H]1CN2CC[C@@H]1C[C@H]2[C@H](O)c1cc(-c2cc(Cl)cc(Cl)c2)nc2ccc(OC)cc12`, the inhibition worked out at 1%.

Consider `Cc1cccc2[nH]cc(C3CCN(CC4CCC(NC(=O)/C=C/c5ccc(Cl)c(Cl)c5)CC4)CC3)c12` (centres undefined), for which the inhibition was found to be 0.15%.

In the case of `O=C(CCCCCc1ccccc1)NC1CCC(CN2CCC(c3c[nH]c4ccccc34)CC2)CC1` (centres undefined), the inhibition was -1.29%.

As to `COCCNCc1ccc(-c2ccc(CN(C(=O)Nc3ccccc3)C3CCN(Cc4ccccc4)CC3)cc2)cc1`, the inhibition amounted to 5.08%.

On to `OC(CNC1CCCCCCC1)c1ccc(Cl)c(Cl)c1` (centres undefined), for which the inhibition was 2.43%.

Regarding `CCCCCCC(C)(C)c1cc(O)c2c3c(c(=O)oc2c1)CCN(Cc1ccccc1)C3`, the inhibition came to 8.58%.

Take `COC(=O)c1ccc(CC(C)NCC(O)c2cccc(SC(F)(F)F)c2)cc1` (centres undefined): the inhibition amounted to 4.01%.

Turning to `CN1CC=C(C=Cc2c[nH]c3ccccc23)CC1`, the inhibition worked out at 3.25%.

`CO[C@@H]1C[C@@H](C(=O)Nc2ccccc2)N(c2ccc(C#N)c3ccccc23)C1`: the inhibition was 3.78%.

On to `CCCCCCC(CC)c1cc(O)c2c(c1)OC(C)(C)c1ccncc1-2` (centres undefined), for which the inhibition is -0.4%.

Consider `CCOc1ccc(Br)cc1/C=C/C(=O)Nc1ccc2c(c1)C1CCC2N1C` (centres undefined), for which the inhibition turned out to be 3.45%.

For `O=C(c1cc(C(F)(F)F)cc(C(F)(F)F)c1)N1CCC(CCN2CCC3(CC2)C(=O)NCN3c2ccccc2)CC1Cc1ccc(Cl)c(Cl)c1` (centres undefined), the inhibition is 6.06%.

In the case of `Cc1c(C)c2c(c(C)c1O)CC[C@](C)(C(=O)N1CCC(CN3CCC(c4c[nH]c5ccccc45)CC3)CC1)O2`, the inhibition is 0.9%.

As to `CC[C@H]1CN2CC[C@H]1C[C@H]2[C@H](O)c1cc(N2CCCC2)nc2ccc(OC)cc12`, the inhibition is 0.03%.

`CCCCOC(C(=O)OCC1CCCN1C)(c1ccccc1)c1ccccc1` (centres undefined): the inhibition is 2.05%.

As to `CC(=O)C1(c2ccccc2)CCN(CCC(NC(=O)c2cc(C(F)(F)F)cc(C(F)(F)F)c2)c2ccc(Cl)c(Cl)c2)CC1` (centres undefined), the inhibition amounted to 5.98%.

Regarding `CN1CC(c2ccc(Cl)c(Cl)c2)OC1=N` (centres undefined), the inhibition is -0.89%.

As to `COC(=O)c1ccc(CC(C)NCC(O)c2ccc(Cl)c(Cl)c2)cc1` (centres undefined), the inhibition amounted to 5.96%.

`Cc1c(C)c2c(c(C)c1O)CC[C@@](C)(C(=O)N1CCC(CN3CCC(c4c[nH]c5ccccc45)CC3)CC1)O2`: the inhibition is -3.6%.

Turning to `O=C(/C=C/c1ccc(Cl)c(Cl)c1)NC1CCC(CN2CCC(c3c[nH]c4ccc(O)cc34)CC2)CC1` (centres undefined), the inhibition was -2.67% and 3.13%.

With `c1ccc(C(OCCC2CCN(Cc3cccnc3)CC2)c2ccccc2)cc1`, the inhibition turned out to be 0.26%.

For the compound `O=C(COc1ccc(Cl)cc1)N1CCC(CN2CCC(c3c[nH]c4ccccc34)CC2)CC1`, the inhibition is -4.27%.

As to `O=c1c2ccccc2nc(/C=C/c2ccc([N+](=O)[O-])cc2)n1-c1ccccn1`, the inhibition came out at 6.71%.
